The source of these data is PubChem BioAssay (NCATS).

Records with an inconclusive call do not appear. The source made the active and inactive calls. Calls come from the whole dose curve; as a rule, active = well fitted inhibition curve with a large enough effect; inconclusive = small, poorly fitted or top-dose-only effect; inactive = flat fitted curve, though single readings scatter.

Assay in all cases: qHTS profiling for inhibitors of Plasmodium falciparum proliferation (AID 504749); note: nearly all actives have a fitted effect of over 60% in size
What all share (conditions): P. falciparum in erythrocytes, SYBR Green DNA, 72 h; series mostly up to 28.7 µM
Background: Quantitative high-throughput screening tests each substance at several concentrations.

In one assay the test system is PC15. Put shortly:
(§1)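 P. falciparum-infected erythrocytes (0.3% parasitemia, 2.5% hematocrit) incubated with compound 72 h at 37 C, 5% CO2. Parasite DNA detected by SYBR Green after lysis, overnight at room temperature; normalised to 0.29 uM artemisinin and DMSO.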

The test system of the next assay is PC26. The method, boiled down: as §1
A further assay relates to PC49. Put shortly: as §1
A further assay has as its system SC27B. Put shortly:
as §1

For the next assay, the system named is TAB109. Put shortly:
as §1

A further assay deals with TAB113. The method, boiled down:
as §1

The test system of the next assay is TAB165. Put shortly: as §1
For a further assay, the system named is W2. Put shortly: as §1
Potency is the fitted concentration of half-maximal effect.

As for `COc1ccc(/C=C/C(=O)O)cc1`, the Potency entry in the assay on PC15, in the assay on PC26, with PC49, in the assay on SC27B, in the assay on TAB109 and with TAB113 was “inactive” each time. The Potency entry in the assay on TAB165 and in the assay with W2 was “inactive” each time.
In the case of `Cc1ccccn1`, the Potency entry with PC15, with PC26, in the assay on PC49, with SC27B, in the assay with TAB109 and with TAB113 was “inactive” each time. The Potency result with TAB165 and in the assay with W2 was “inactive” throughout.
In the case of `FC(F)(F)C(F)(F)C(F)(F)C(F)(F)C(F)(F)F`, the Potency entry in the assay with PC15, in the assay on PC26, in the assay with PC49, in the assay on SC27B, with TAB109 and in the assay on TAB113 was “inactive” each time. For the same compound, the Potency entry in the assay on TAB165 and with W2 was “inactive” throughout.
As for `CN=C1C=CC(=C(c2ccc(N(C)C)cc2)c2ccc(N(C)C)cc2)C=C1`, the Potency in the assay on PC15 was 1 µM (active); with PC26, 1.69 µM (active); with PC49, 1.41 µM (active); in the assay on SC27B, 1 µM (active); in the assay on TAB109, 891 nM (active); with TAB113, 891 nM (active). In addition, the Potency was 891 nM (active) in the assay on TAB165 and 151 nM (active) with W2.
As for `CNC(=O)OCc1cccc(COC(=O)NC)n1`, the Potency result with PC15, with PC26, with PC49, in the assay on SC27B, in the assay with TAB109 and in the assay on TAB113 was “inactive” in each case. Besides, the Potency result in the assay on TAB165 and in the assay with W2 was “inactive” throughout.
On to `N[C@H](CC(=O)O)C(=O)O`, for which the Potency entry in the assay with PC15, in the assay on PC26, with PC49, with SC27B, in the assay with TAB109 and in the assay with TAB113 was “inactive” throughout. Further, the Potency entry in the assay with TAB165 and in the assay on W2 was “inactive” throughout.
On to `CN1CCC(OC(=O)C(Oc2ccc(Cl)cc2)Oc2ccc(Cl)cc2)CC1`, for which the Potency result in the assay with PC15, in the assay with PC26, in the assay with PC49, with SC27B, in the assay on TAB109 and with TAB113 was “inactive” in each case. For the same compound, the Potency result in the assay with TAB165 and in the assay with W2 was “inactive” each time.
In the case of `O=C(NNCNNC(=O)c1ccncc1)c1ccncc1`, the Potency result in the assay with PC15, in the assay with PC26, in the assay with PC49, in the assay on SC27B, in the assay on TAB109 and in the assay with TAB113 was “inactive” in each case. The Potency result in the assay with TAB165 and with W2 was “inactive” each time.
As to `FC(F)(F)COCC(F)(F)F`, the Potency result with PC15, with PC26, in the assay on PC49, in the assay on SC27B, with TAB109 and with TAB113 was “inactive” in each case. For the same compound, the Potency result with TAB165 and with W2 was “inactive” each time.
